# Measurements published in ChEMBL document CHEMBL3988442, “University of Dundee, Small-Polar-MMV Screening Library” (2021).
# Among all 69,000 compounds or so, about 1,000 (1.4%) showed an effect of 50% or more. This is one part of a sample in which strong results are shown more often than they occur.
# System: Leishmania donovani
# Test: Leishmania intramacrophage assay
# Assay type: functional, organism-based
# Design: scale not given: in the data most compounds retested in dose-response had high values
structure (smiles),measurement,setting,value
COCCC(=O)N1CCN(CC(C)C)c2nc(C)ccc2C1.O=C(O)C(F)(F)F,Percent Effect,"30.3 µM, […]",8.451%
CC1(NC(=O)Cc2cccs2)CCS(=O)(=O)C1 (stereo unspecified),Percent Effect,"30.3 µM, […]",19.51%
CC(C)CCn1nc2ccc(S(=O)(=O)N3CCOCC3)cn2c1=O,Percent Effect,"30.3 µM, […]",-38.47%
CCn1nc2ccc(S(=O)(=O)N3CCSCC3)cn2c1=O,Percent Effect,"30.3 µM, […]",8.958%
CC(C)Cn1nc2ccc(S(=O)(=O)N3CCC(C)CC3)cn2c1=O,Percent Effect,"30.3 µM, […]",58.76%
CCN(C)S(=O)(=O)N(Cc1cscn1)c1ccccc1,Percent Effect,"30.3 µM, […]",-18.14%
Cc1nc(C2CCCN2CCCS(N)(=O)=O)no1 (stereo unspecified),Percent Effect,30 µM,6.42%
Cc1ccc(-c2cc(C(=O)NCCCc3csc(N)n3)[nH]n2)o1,Percent Effect,"30.3 µM, […]",-46.01%
Cc1ccc(-c2cc(C(=O)NCCCc3csc(N)n3)[nH]n2)s1,Percent Effect,"30.3 µM, […]",19.81%
Cn1cccc1-c1cc(C(=O)NCCCc2csc(N)n2)[nH]n1,Percent Effect,"30.3 µM, […]",54.27%
Cc1ccc(N2CC[C@@H]3O[C@@H](COCc4cccnc4)CC[C@@H]32)nn1.O=C(O)C(F)(F)F.O=C(O)C(F)(F)F,Percent Effect,"30.3 µM, […]",-9.892%
CCN1CC2(CCNCC2)COc2ccccc2S1(=O)=O.O=C(O)C(F)(F)F,Percent Effect,"30 µM, 30.03 µM",13.53%
O=C(c1ccn(COc2ccc(F)cc2)n1)N1CCCCCC1,Percent Effect,"30.3 µM, […]",-66.53%
CC(C)c1ccc(OCn2ccc(C(=O)N3CCCC3)n2)cc1,Percent Effect,"30 µM, 30.03 µM",59.3%
O=C(c1ccn(COc2ccc(F)cc2)n1)N1CCCC1,Percent Effect,"30.3 µM, […]",0.02157%
Cc1nsc(C(=O)NCCc2ccc(Cl)cc2)n1,Percent Effect,"30.3 µM, […]",25.28%
Cc1ccnc(NCCCN2CCc3ccccc32)n1,Percent Effect,"30.3 µM, […]",20.07%
Cc1cnc(NCCCN2CCc3ccccc32)nc1,Percent Effect,"30.3 µM, […]",21.16%
CN(C)c1nc(NCCCN2CCc3ccccc32)ncc1F,Percent Effect,"30.3 µM, […]",50.82%
CNC(=O)c1cccc(NC(=O)CN2CCN(S(C)(=O)=O)CC2)c1,Percent Effect,"30 µM, 30.03 µM",9.767%
Cc1ccc(OCC(=O)N(C)Cc2cccc(F)c2)cn1,Percent Effect,"30.3 µM, […]",34.51%
O=C(NC1CCN(CC2CCCC2)C1)N1CCC(OCC2CC2)CC1 (stereo unspecified),Percent Effect,"30.3 µM, […]",32.77%
O=C(CCN1CCCCO1)NC1CCCN(CC2CCCCC2)C1 (stereo unspecified),Percent Effect,"30.3 µM, […]",-1.788%
O=C(NC1CCN(CC2CC2)C1)N1CCC(OC2CCCCC2)CC1 (stereo unspecified),Percent Effect,"30.3 µM, […]",53.02%
CSC(C)(C)CNC(=O)NC1CCN(CC2CC2)C1 (stereo unspecified),Percent Effect,"30.3 µM, […]",2.957%
NC(=O)C1CCN(C(=O)NC2CCN(CC3CCCC3)C2)CC1 (stereo unspecified),Percent Effect,"30.3 µM, […]",54.02%
O=C(CCN1CCOCC1)NC1CCCN(CC2CCCCC2)C1 (stereo unspecified),Percent Effect,"30.3 µM, […]",10.41%
COc1ncccc1C(=O)N1CCCC1c1c(C)n[nH]c1C (stereo unspecified),Percent Effect,"30.3 µM, […]",18%
Cc1noc(C2CCCN(C(=O)CCCNc3ncccn3)C2)n1 (stereo unspecified),Percent Effect,30 µM,-32%
CN(CC(=O)N1CCN(c2ncccn2)CC1)c1ccc(Cl)cn1,Percent Effect,"30 µM, 30.03 µM",26.44%
O=C(O)c1ccc(C2CCCN(Cc3ccc(-c4cc[nH]n4)o3)C2)cc1 (stereo unspecified),Percent Effect,"30.3 µM, […]",54.21%
O=C(O)c1ccc(CC2CCN(Cc3ccc(-c4cc[nH]n4)o3)C2)cc1 (stereo unspecified),Percent Effect,"30.3 µM, […]",-33.6%
O=C(O)c1ccccc1C1CCN(Cc2ccc(-c3cc[nH]n3)o2)C1 (stereo unspecified),Percent Effect,"30.3 µM, […]",8.649%
CNC(=O)CNC(=O)Nc1ccc(Br)c(F)c1,Percent Effect,"30.3 µM, […]",-0.911%
CCOc1ccc2ccccc2c1CNCC1CCS(=O)(=O)C1.Cl (stereo unspecified),Percent Effect,"30.3 µM, […]",-4.478%
CCOc1ccc2ccccc2c1CNCC1CCNCC1.Cl.Cl,Percent Effect,"30.3 µM, […]",87.01%
COc1ccc2ccccc2c1CNCC1CCS(=O)(=O)C1.Cl (stereo unspecified),Percent Effect,"30.3 µM, […]",-2.378%
CN(C)C(=O)COC1COC2(CCN(S(C)(=O)=O)CC2)C1 (stereo unspecified),Percent Effect,"30 µM, 30.03 µM",8.131%
COc1ccc(-c2noc([C@@H](C)NS(=O)(=O)CC(C)C)c2C(=O)O)cc1,Percent Effect,"30.3 µM, […]",14.82%
OCc1ccncc1NCc1cnc(-c2ccccn2)s1,Percent Effect,"30.3 µM, […]",26.01%
Cc1nn(CC(=O)NCCc2ccncc2)c(=O)n1Cc1ccccc1,Percent Effect,"30.3 µM, […]",4.169%
C=C(C)COc1cccc(CNCCc2nc(N)cc(O)n2)c1,Percent Effect,"30.3 µM, […]",10.98%
CCOCc1ccc(NC(=O)N2CCOC3(CCC3)C2)cc1,Percent Effect,"30.3 µM, […]",-4.354%
Cc1ccc(C(=O)O)cc1CNC(=O)CN1CC[C@](C)(O)C(C)(C)C1,Percent Effect,"30.3 µM, […]",62.04%
CC1(C)CN(CC(=O)NCc2ccccc2F)C[C@]1(C)O,Percent Effect,"30.3 µM, […]",15.59%
Cc1ccc(C(=O)O)cc1CNC(=O)CN1CC(C)(C)[C@@](C)(O)C1,Percent Effect,"30.3 µM, […]",14.97%
Cl.Cn1ccnc1Sc1ccc(N)cn1,Percent Effect,"30.3 µM, […]",50.34%
CN1CCN(S(=O)(=O)c2ccc(Sc3nccn3C)nc2)CC1,Percent Effect,"30.3 µM, […]",0.3902%
Cn1ccnc1Sc1ccc(S(N)(=O)=O)cn1,Percent Effect,"30.3 µM, […]",-16.43%
COC(=O)CC1C(=O)NCCN1c1nc2c(s1)c(C)nn2C (stereo unspecified),Percent Effect,"30.3 µM, […]",6.396%
COc1ccc2c(O)c(NC(=O)NCC3CC3)cnc2c1,Percent Effect,"30 µM, 30.03 µM",-30.24%
C=Cc1ccc(CN2C(=O)C3(CCNCC3)Nc3ccccc32)cc1,Percent Effect,"30.3 µM, […]",98.05%
CC(C)c1ccc(CN2C(=O)C3(CCNCC3)Nc3ccccc32)cc1,Percent Effect,"30.3 µM, […]",100.4%
NC(=O)c1ccc(CN2C(=O)C3(CCNCC3)Nc3ccccc32)cc1,Percent Effect,"30.3 µM, […]",29.82%
N#Cc1cccc(CN2C(=O)C3(CCNCC3)Nc3ccccc32)c1,Percent Effect,"30.3 µM, […]",37.63%
Cl.O=C1CC2(CCNCC2)C(=O)N1Cc1ccc(F)cc1,Percent Effect,"30.3 µM, […]",26.47%
C=Cc1ccc(CN2CCCC3(CNC(=O)c4ccccc4O3)C2)cc1 (stereo unspecified),Percent Effect,"30.3 µM, […]",-7.721%
O=C(O)C(F)(F)F.O=S(=O)(N[C@@H]1CCO[C@]2(CCN(CC3CCOCC3)C2)C1)C1CC1,Percent Effect,"30.3 µM, […]",12.64%
Cn1cccc1C(=O)NCc1cn2c(n1)CN(Cc1ccccn1)CC2.O=C(O)C(F)(F)F.O=C(O)C(F)(F)F,Percent Effect,"30.3 µM, […]",52.64%
Cn1cc(C(=O)NCc2cn3c(n2)CN(Cc2ccccn2)CC3)cn1.O=C(O)C(F)(F)F.O=C(O)C(F)(F)F,Percent Effect,"30 µM, 30.03 µM",26.85%
Cn1cccc1C(=O)NCc1cn2c(n1)CN(Cc1cccnc1)CC2.O=C(O)C(F)(F)F.O=C(O)C(F)(F)F,Percent Effect,"30.3 µM, […]",5.106%
O=C(c1cccc2[nH]ccc12)N1CCC2(CCOC2)C1 (stereo unspecified),Percent Effect,"30.3 µM, […]",24.57%
Cc1cnc(N2CCOCC3(CCN(c4ccccn4)C3)C2)nc1.O=C(O)C(F)(F)F.O=C(O)C(F)(F)F (stereo unspecified),Percent Effect,"30.3 µM, […]",-8.514%
CCc1c(C)sc2nc3n(CCN(C)C)nc(SC)n3c(=O)c12,Percent Effect,"30.3 µM, […]",24.34%
CCc1c(C)sc2nc3n(CCN4CCOCC4)nc(SC)n3c(=O)c12,Percent Effect,"30.3 µM, […]",9.764%
CCc1c(C)sc2nc3n(CCN4CCCCC4)nc(SC)n3c(=O)c12,Percent Effect,"30.3 µM, […]",50.52%
CCn1cc(Br)c(C(=O)NCc2cccnc2)n1,Percent Effect,"30 µM, 30.03 µM",0.8694%
N#Cc1cnc(N2CCC3(CC2)OCCO3)nc1N,Percent Effect,"30.3 µM, […]",39.63%
O=C1NCCN1C1CCN(Cc2nc(-c3ccccc3)no2)CC1,Percent Effect,30 µM,51.92%
O=C1NCCN1C1CCN(Cc2nc(-c3ccoc3)no2)CC1,Percent Effect,"30 µM, 30.03 µM",14.49%
O=C1NCCN1C1CCN(Cc2nc(-c3ccsc3)no2)CC1,Percent Effect,30 µM,51.47%
Cc1ccc(-c2noc(CN3CCC(N4CCNC4=O)CC3)n2)cc1,Percent Effect,30 µM,33.86%
Cc1cccc(-c2noc(CN3CCC(N4CCNC4=O)CC3)n2)c1,Percent Effect,"30 µM, 30.03 µM",37%
Cc1ccccc1-c1noc(CN2CCC(N3CCNC3=O)CC2)n1,Percent Effect,30 µM,45.33%
NC(=O)C1CCCN1C(=O)c1cccc2c1OCO2 (stereo unspecified),Percent Effect,"30.3 µM, […]",-0.4744%
CCC(NC(=O)C1CC1)c1ccccc1OCC(=O)N1CCCC1 (stereo unspecified),Percent Effect,30 µM,-1.247%
CNC(=O)C1CN(C)CCN(C(=O)CCn2nnc3ccccc32)C1 (stereo unspecified),Percent Effect,"30.3 µM, […]",12.96%
CN(C)c1ccc(C2CC(=O)Nc3c2cnn3Cc2ccco2)cc1 (stereo unspecified),Percent Effect,"30.3 µM, […]",7.757%
CN(Cc1cc2cc(F)ccc2[nH]1)C(=O)C1CC(=O)N(C2CCCC2)C1 (stereo unspecified),Percent Effect,"30.3 µM, […]",9.704%
CCN(Cc1c(F)cccc1Cl)c1cc(C2CCNCC2)nc(C)n1,Percent Effect,"30.3 µM, […]",100.4%
Cc1ccc(-c2cc(C3CCNCC3)nc(C)n2)cc1.Cl,Percent Effect,"30.3 µM, […]",14.23%
Cc1nc(-c2ccc(F)c(F)c2)cc(C2CCNCC2)n1.Cl,Percent Effect,"30.3 µM, […]",47.49%
Cc1nc(C2CCNCC2)cc(N(C)Cc2cc3cc(F)ccc3[nH]2)n1,Percent Effect,"30.3 µM, […]",78.55%
CCN(Cc1ccncc1)c1cc(C2CCCNC2)nc(C)n1 (stereo unspecified),Percent Effect,"30.3 µM, […]",-18.58%
CCN(Cc1ccncc1)c1cc(C2CCNCC2)nc(C)n1,Percent Effect,"30.3 µM, […]",4.844%
Cc1c(CN(C)c2cc(C3CCCNC3)ncn2)[nH]c2ccccc12 (stereo unspecified),Percent Effect,"30.3 µM, […]",16.72%
CN(Cc1cc2cc(F)ccc2[nH]1)c1cc(C2CCCNC2)ncn1 (stereo unspecified),Percent Effect,"30.3 µM, […]",78.22%
COc1ccc2[nH]c(CNc3cc(C4CCNCC4)nc(C)n3)cc2c1,Percent Effect,"30.3 µM, […]",-59.5%
Cc1nc(C2CCNCC2)cc(N(C)CCc2cn[nH]c2)n1,Percent Effect,"30.3 µM, […]",2.569%
Cc1nc(-c2ccc(F)cc2)cc(C2CCNCC2)n1,Percent Effect,"30.3 µM, […]",99.23%
CN(C)c1ccc(NC(=O)c2cccc(N(C)C)c2)nc1,Percent Effect,"30.3 µM, […]",-2.123%
CCC(Nc1nc(C)nc2c1cnn2C)c1ncnn1CC (stereo unspecified),Percent Effect,"30.3 µM, […]",26.92%
O=C(CCn1ccc2cc(Br)ccc21)/N=c1\[nH]nc(C2CCCO2)s1 (stereo unspecified),Percent Effect,"30.3 µM, […]",4.273%
Cc1ccoc1-c1nnc(CNCC2CCCN2c2cccnn2)o1 (stereo unspecified),Percent Effect,"30 µM, 30.03 µM",-17.44%
COCCN(C)C[C@@H]1CN(C(=O)c2ccc(C)cc2)C[C@@H]1CO,Percent Effect,"30.3 µM, […]",11.58%
CN1CCCC2(CCN(C(=O)Cn3ncc4ccccc4c3=O)C2)C1=O (stereo unspecified),Percent Effect,"30.3 µM, […]",-13.05%
Cc1ccc(CN2CCN(CC(=O)N(C)C)[C@@H]3CS(=O)(=O)C[C@@H]32)cc1C,Percent Effect,"30.3 µM, […]",18.74%
COc1ccc(-c2noc(C(N)CCSC)n2)cc1 (stereo unspecified),Percent Effect,"30.3 µM, […]",-25.69%
NC(=O)c1ccc(OCCCN2C[C@H](C3CC3)[C@@H](N)C2)cc1,Percent Effect,"30.3 µM, […]",42.52%
N[C@H]1CN(CCCOc2ccccc2)C[C@@H]1C1CC1,Percent Effect,"30.3 µM, […]",66.02%
N[C@H]1CN(CCOc2ccc(F)cc2)C[C@@H]1C1CC1,Percent Effect,"30.3 µM, […]",44.73%
